ELG1 genotoxic = qHTS screen for small molecules that induce genotoxicity in human embryonic kidney (HEK293T) cells expressing luciferase-tagged ELG1; HEK293T ELG1-luciferase reporter, luminescence, 16 h; Potency, µM (top dose mostly 46 µM), for the others: at the top dose activity change, positive = activation, most hits filed as activators; 330,000 compounds, 1.3% hits; note: % of control where 0% means no effect; nearly all actives have a fitted effect of over 60% in size
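Step 1: seed 2,000 HEK293T ELG1-luciferase cells per well. Step 2: add compound or DMSO, incubate 16 hr at 37 °C. Step 3: ONE-Glo, 30 min at room temperature, read luminescence.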
SMN2 splice enh = qHTS Assay for Enhancers of SMN2 Splice Variant Expression; HEK293 SMN2-luciferase splicing reporter, luminescence, 30-36 h; 210,000 compounds, 2.8% hits; Potency, µM (series often up to 46.1 µM), without a hit: at the top dose activity change, positive = activation, hits mostly activators; AID 1458, 2008; note: % of control where 0% means no effect; nearly all actives have a fitted effect of over 55% in size
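qHTS luciferase splicing reporter: luminescence rises when SMN2 exon 7 is included in transfected HEK293 cells. Compound exposure lasted 30-36 h at 37C, with 4.5 mM final sodium butyrate as control, followed by a ONE-Glo read.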
FLuc counter = qHTS profiling assay for firefly luciferase inhibitor/activator using purifed enzyme and Km concentrations of substrates (counterscreen for miR-21 project); Luciferin 4-monooxygenase (Photinus pyralis), P08659; purified FLuc, Km substrates, luminescence inhibition; Potency, µM (series often up to 57.5 µM), inactives show at the highest dose activity change, negative = inhibition, hits mostly inhibitors; 360,000 compounds, 6.9% hits;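 note: plate controls were vehicle for no effect and reference inhibitor for full effect; nearly all actives have a fitted effect of over 55% in size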
Target sequence (P08659 whole entry, looked up): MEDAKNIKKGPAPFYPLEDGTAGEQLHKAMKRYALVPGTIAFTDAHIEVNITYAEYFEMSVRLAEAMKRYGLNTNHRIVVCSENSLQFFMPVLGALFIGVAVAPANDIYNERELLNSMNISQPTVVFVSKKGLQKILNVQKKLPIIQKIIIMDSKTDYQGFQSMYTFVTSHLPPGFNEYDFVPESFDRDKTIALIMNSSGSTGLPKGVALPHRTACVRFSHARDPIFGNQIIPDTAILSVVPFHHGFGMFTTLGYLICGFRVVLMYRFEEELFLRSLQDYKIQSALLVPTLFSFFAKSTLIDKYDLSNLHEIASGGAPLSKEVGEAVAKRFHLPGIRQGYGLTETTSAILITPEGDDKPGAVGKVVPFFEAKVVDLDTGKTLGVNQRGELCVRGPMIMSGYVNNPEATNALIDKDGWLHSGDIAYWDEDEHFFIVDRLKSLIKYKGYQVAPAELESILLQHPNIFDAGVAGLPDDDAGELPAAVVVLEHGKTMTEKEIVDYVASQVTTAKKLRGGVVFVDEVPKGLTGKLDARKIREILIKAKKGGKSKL
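Biochemical qHTS of compounds, final roughly 60 µM downward over six points, against 10 nM purified firefly luciferase using Km concentrations of substrates (10 uM D-luciferin, 10 uM ATP) in Tris acetate pH 7.5 buffer; luminescence output.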
Rab9 prom act = qHTS Assay for Rab9 Promoter Activators. 320,000 compounds, 2.8% hits. Huh7 Rab9 promoter-luciferase reporter, luminescence, 24 h. Potency, µM (doses to about 9.22 µM), for inactives: at the highest dose activation, negative = inhibition, most hits filed as activators. AID 485297, 2010; note: % of control where 0% means no effect; nearly all actives have a fitted effect of over 60% in size
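Huh7 cells stably carrying a Rab9 promoter-luciferase reporter, 1500 cells per well in OP-MEM I with 10% FBS, treated with compound 24 hours at 37C. Luciferase activity read by luminescence after 10 minutes with Amplite reagent.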
NPC1 promoter act = qHTS Assay for NPC1 Promoter Activators; Huh7 NPC1 promoter luciferase reporter, 24 h; Potency, µM (series often up to 9.22 µM), for inactives: top-dose activation, hits mostly activators; 320,000 compounds, 2.4% hits; note: % of control where 0% means no effect; nearly all actives have a fitted effect of over 60% in size
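Quantitative HTS used a cell-based reporter: Huh7 cells stably bearing the NPC1 promoter upstream of luciferase were treated with compounds for 24 h, and promoter activation was read as luminescence.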
Luc counter = Counterscreen for Luciferase (Kinase-Glo TM) Inhibition; Kinase-Glo luciferase, ATP luminescence, 8 min; Potency, µM (titrated, usually from 38.3 µM), without a hit: at the highest dose activity change, negative = inhibition, most hits filed as inhibitors; 200,000 compounds, 0.28% hits; AID 1379, 2008; note: % is set by controls: 0 for no effect and ±100 for the full control effect; nearly all actives have a fitted effect of over 60% in size
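Kinase-Glo luciferase light output from ATP and luciferin was measured with 10 uM ATP, within the enzyme's linear range. Buffer: 50 mM imidazole pH 7.2, 50 mM KCl, 7 mM MgCl2, 0.01% Tween 20, 0.05% BSA; luminescence read after 8 min at ambient temperature.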
Active calls of the source: *; ? = inconclusive; nt = no result given; ! = not active in a repeat; [ ] = another dose, or the depositor's remark. Most compounds without a hit are left out; they make up all but 7.5% or so of the library. Calls come from the whole dose curve; as a rule, active = well fitted curve in the direction sought with a large enough effect; inconclusive = small, poorly fitted or top-dose-only effect, or another doubt; inactive = no such curve, though single readings can be large; an effect the other way counts as inactive or inconclusive. Potency is the fitted concentration of half-maximal effect.

SMILES | ELG1 genotoxic | SMN2 splice enh | FLuc counter | Rab9 prom act | NPC1 promoter act | Luc counter
CCOCCCn1c(SCC(=O)Nc2ccccc2Cl)nc2c(oc3ccccc32)c1=O | nt | -9% | -1% | nt | nt | nt
Clc1ccc(N=c2ssnc2Cl)cc1 | -6% | -34% | ? | 1% | 3% | -2%
Cc1ccc(C(=O)c2ccc(N3CCOCC3)c(F)c2)cc1 | 9% | -39% | 17µM* | 30% | 19% | 7%
Cn1c(/C=C/c2ccc(Cl)cc2)nc2ccccc2c1=O | ? | nt | 3.8µM* | 2.8µM* | 4µM* | nt
CC1=NN(c2ccc(C(=O)O)cc2)C(=O)/C1=C\c1ccc(OC(=O)c2cccs2)cc1 | -1% | 8% | 24µM* | 1% | -6% | 0%
CC(C)c1cc(-c2nc(-c3cccc(Cl)c3)no2)n[nH]1 | nt | nt | 6.7µM* | nt | nt | nt
CS(=O)(=O)N1CCc2cc(C(=O)N3CCCCC3)ccc21 | -4% | -10% | -4% | 0% | 0% | -1%
Cc1ccc(C(=O)/C=C/c2ccccc2)o1 | -1% | -22% | 2.4µM* | -4% | -4% | -8%
O=S1(=O)C=C(Sc2nnc(-c3ccccc3)o2)c2ccccc21 | -7% | -57% | 30µM* | -41% | -26% | -1%
Cc1ncsc1CCOC(=O)c1cccc([N+](=O)[O-])c1 | 1% | 5% | 19µM*! | -5% | -2% | -4%
O=c1oc(-c2cccs2)nc2sc3c(c12)CCCCC3 | 1% | 16µM* | 1.2µM* | ? | ? | -7%
COc1cc(NC(=O)c2cc3ccccc3cc2O)c(OC)cc1Cl | -6% | nt | 9.5µM* | -7% | ? | nt
COc1ccccc1N1CCN(C(=O)Cn2cnc3onc(-c4ccc(F)cc4)c3c2=O)CC1 | nt | nt | -9% | nt | nt | nt
COc1ccc(/C=C2\SC(=S)N(CCC(=O)N3CCCCC3)C2=O)cc1 | -5% | nt | ? | -5% | -8% | nt
Cc1cc(OC(=O)c2c(F)cc(F)cc2F)nc(C)n1 | -7% | -2% | 0% | -8% | -3% | 7%
N#CC1(O)CCCCC1 | nt | 5% | nt | nt | nt | nt
COc1ccc(NC(=O)c2nnn(CC(=O)Nc3ccc4c(c3)OCO4)c2N)c(OC)c1 | 1%[9.26 µM] | nt | 1.9µM* | 18% | 19% | nt
CC1=NN(c2ccccc2)C(=O)/C1=C\c1ccc(Br)s1 | ? | 0%[1.84 µM] | 9.5µM* | -4% | 2% | -7%
Cc1[nH]c(C)c(S(=O)(=O)N2CCN(c3ccccc3)CC2)c1C(=O)N1CCCCC1 | 0% | nt | 3% | -13% | 0% | nt
CCCOC(=O)c1ccc(-c2ccc(C=O)o2)cc1 | ? | 1.3µM* | 13µM* | ? | ? | -2%
CCn1c(SCC(=O)c2cc(C)n(CC3CCCO3)c2C)nc2ccccc21 (stereo not given) | 6% | -7% | 27µM* | ? | 25% | 1%
Cc1ccc(CCNC(=O)c2cccc(N3CCCC3=O)c2)cc1 | 12% | nt | ? | 29% | 18% | nt
O=C(NCCc1c[nH]c2ccccc12)c1ccc2[nH]c(=O)c(=O)[nH]c2c1 | 1% | nt | -3% | 3% | 0% | nt
CCOc1ccccc1NC(=O)Cn1c(=O)ccc2cc(S(=O)(=O)N3CCCC3)ccc21 | nt | nt | -5% | nt | nt | nt
Cc1ccsc1/C=N/NC(=O)c1cccs1 | ? | nt | 11µM* | ? | ? | nt
SMILES | ELG1 genotoxic | SMN2 splice enh | FLuc counter | Rab9 prom act | NPC1 promoter act | Luc counter
O=c1nc(Nc2cccc(Cl)c2)oc2cc(Cl)oc(=O)c12 | 6% | nt | 13µM* | -2% | 18% | nt
COc1ccc(C(=O)NCC(=O)Nc2cccc(S(=O)(=O)N3CCCC3)c2)cc1 | 3% | nt | nt | nt | nt | nt
CC(=O)OCC1OC(Oc2cc(OC(C)=O)c3c(=O)cc(-c4ccc(OC(C)=O)c(OC(C)=O)c4)oc3c2)C(OC(C)=O)C(OC(C)=O)C1OC(C)=O (stereo not given) | nt | nt | nt | nt | nt | -2%
Cc1c(C(=O)Nc2cccc(C(F)(F)F)c2)sc2nc[nH]c(=O)c12 | nt | nt | -3% | nt | nt | nt
CCOc1cc(C=O)cc(Cl)c1OCC(N)=O | -2% | 17% | -1% | 6% | 1% | -2%
COC(=O)c1c(SC)nc2ccccc2c1OCc1ccccc1Cl | nt | nt | -13% | nt | nt | nt
CCOc1ccc(S(=O)(=O)c2cn(C)c3ccccc3c2=O)cc1 | nt | -1% | -3% | nt | nt | nt
O=C1c2c(O)ccc(O)c2C(=O)c2c(NCCNCCO)ccc(NCCNCCO)c21 | -59% | -94% | 19µM* | -44%[46.1 µM] | -35%[46.1 µM] | 13µM*!
O=C(O)c1ccccc1C(=O)c1cccs1 | -1% | -1% | 3% | -4% | 1% | -4%
COc1ccc(-c2nc3sc(CCNC(=O)c4ccc(Br)o4)c(C)n3n2)cc1 | nt | nt | 11µM* | nt | nt | nt
Cn1cc(CNCc2ccc(OC(F)(F)F)cc2)c(-c2ccc3c(c2)OCCO3)n1 | -1% | nt | 1% | -47% | -27% | 0%
CC(=O)c1ccc2c(c1)C1C=CCC1C(C(=O)O)N2 (stereo not given) | 0% | 7% | ? | -14% | 2% | -9%
Cc1nc2ccccn2c1C(=O)Nc1ccc2c(c1)OCCO2 | ? | 7.1µM* | 12µM* | ? | ? | -22%
Cn1c(/N=C/c2cccs2)nc2ccccc21 | 2% | 0% | 1.1µM* | -8% | -2% | ?
Cc1ccc(NC(=O)CSCC(=O)N2CCN(Cc3ccc4c(c3)OCO4)CC2)cc1 | 16% | nt | -1% | -3% | 3% | nt
Clc1c(-c2ccccc2)nc2ccccn12 | ? | nt | 12µM* | 2.5µM* | 4µM* | nt
COc1ccc(-c2cc3ccc(O)c(CN4CCCC4)c3oc2=O)cc1OC | nt | nt | 15µM* | nt | nt | nt
CCOC(=O)c1cccc(NC(=O)/C=C/c2ccc([N+](=O)[O-])cc2)c1 | 2% | -56% | 2.7µM* | 8% | 3% | 1%
